For 81 compounds, inhibition results are on record in PubChem BioAssay AID720648 (The Scripps Research Institute Molecular Screening Center, 2013).

Hit rate of the full screen: of about 370,000 compounds, about 3,100 (0.84%) were called active. The entries come from a sample that favours actives as a whole. Unmarked numbers belong to inactive results.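 How the source made its calls: active means inhibition above the mean of compounds lying between control limits plus 3 SD, set per campaign (cut at about 8.5% in these data); inactive means the rest.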

The target in the experiment is Disintegrin and metalloproteinase domain-containing protein 17 (Homo sapiens) (UniProt P78536). Nature of the experiment: ADAM17 inhibitors, primary screen, biochemical, QFRET (AID 720648).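 Further: 0% = DMSO-only wells as the low control.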 As to conditions: recombinant ADAM17, EDANS/DABCYL FRET peptide cleavage; at 6.95 µM; stronger effect = higher value.
Sequence of Disintegrin and metalloproteinase domain-containing protein 17 (Homo sapiens) (P78536 215-824 limits assumed): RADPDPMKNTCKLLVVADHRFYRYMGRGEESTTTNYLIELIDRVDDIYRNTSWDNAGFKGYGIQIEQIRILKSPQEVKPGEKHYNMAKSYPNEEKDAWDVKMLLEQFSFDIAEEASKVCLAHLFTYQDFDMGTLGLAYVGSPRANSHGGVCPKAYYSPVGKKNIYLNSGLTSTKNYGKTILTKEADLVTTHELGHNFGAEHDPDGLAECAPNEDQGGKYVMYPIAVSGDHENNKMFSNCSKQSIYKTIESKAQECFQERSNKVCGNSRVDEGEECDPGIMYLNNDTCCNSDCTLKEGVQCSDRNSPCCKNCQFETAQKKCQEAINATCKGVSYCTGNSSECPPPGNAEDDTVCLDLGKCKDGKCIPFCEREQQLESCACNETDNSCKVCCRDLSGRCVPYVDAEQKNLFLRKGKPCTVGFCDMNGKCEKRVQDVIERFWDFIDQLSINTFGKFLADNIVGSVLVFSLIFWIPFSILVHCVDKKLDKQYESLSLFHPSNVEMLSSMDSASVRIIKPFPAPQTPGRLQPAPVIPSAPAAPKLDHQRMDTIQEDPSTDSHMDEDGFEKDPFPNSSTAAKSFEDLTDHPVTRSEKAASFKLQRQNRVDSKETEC
As usually defined, the inhibition is the change of the read-out against control, counted positive when it falls. Consider `CC1Cc2ccccc2N1S(=O)(=O)c1cccc(C(=O)OCC(=O)N2CCOCC2)c1` (stereo unspecified), for which the inhibition is -5.91%.

Consider `COC(=O)c1c(C)[nH]c(C(=O)/C=C/c2ccc(Cl)cc2)c1C`, for which the inhibition was 9.17% (active).

With `CCOc1ccc2nc(Cl)c(C3CC(c4ccccc4)=NN3C(=O)c3cccs3)cc2c1` (stereo unspecified), the inhibition was -2.13%.

For `CCOc1ccc(Oc2c(Cl)cnn(-c3ccc(C)cc3)c2=O)cc1`, the inhibition is -4.44%.

Turning to `CC(C)c1ccc(S(=O)(=O)N2CCN(C(C)C(=O)NC3CCCC3)CC2)cc1` (stereo unspecified), the inhibition is 0.12%.

For the compound `CCC(Oc1ccccc1C)C(=O)Nc1ccc(S(=O)(=O)Nc2cc(C)on2)cc1` (stereo unspecified), the inhibition was -4.21%.

For `COc1ccccc1CC1(C)C(=O)Nc2ccc(OC(F)(F)F)cc21` (stereo unspecified), the inhibition was 6.39%.

In the case of `CC(C)(C)CC(=O)Nc1nc(C(N)Cc2ccc(C(F)(F)F)cc2)cs1` (stereo unspecified), the inhibition is -1.9%.

Consider `Cc1ccc(S(=O)(=O)NCCSc2ccccc2)cc1[N+](=O)[O-]`, for which the inhibition was 10.7% (active).

Take `CN(CCO)c1cccc2c1S(=O)(=O)N(Cc1cn(Cc3ccc(C(F)(F)F)cc3)nn1)Cc1ccccc1O2`: the inhibition is -1.94%.

On to `CN(CC(=O)Nc1ccc(S(=O)(=O)N2CCCC2)cc1)Cc1ccc(Cl)c(Cl)c1`, for which the inhibition is 4.22%.

For `CC(C)(C)c1ccc(Cn2nnc3c(=O)[nH]c(C4CCCN(C(=O)c5ccco5)C4)nc32)cc1` (stereo unspecified), the inhibition is -1.56%.

As to `COC(=O)c1cccc(Cn2ccc3ccc(-c4ccc5ccn(C(=O)c6ccccc6C)c5c4)cc32)c1`, the inhibition was -5.84%.

With `COc1ccc(N2CCN(CCNS(=O)(=O)c3ccc(C(C)(C)C)cc3)CC2)cc1`, the inhibition was 1.38%.

For the compound `O=C(COc1ccc(Cl)cc1)N1CCN(c2cccc(C(F)(F)F)c2)CC1`, the inhibition was 13.9% (active).

For the compound `CC(c1ccc(N)cc1)c1cn(C)c2ccccc12` (stereo unspecified), the inhibition is 1.58%.

Regarding `CCOC(=O)[C@]12CCCC3=C1N(CCC3)C(=O)[C@@H](CC(=O)NCc1cccs1)C2`, the inhibition is 0.06%.

Turning to `O=C(Nc1cccc(Cl)c1)OC1CC2CC1[C@H]1CCCCN1[C@H]2Cc1ccccc1` (stereo partly specified), the inhibition was -2.76%.

For `O=C(NN1C(=O)C2C3C=CC(C4CC34)C2C1=O)c1ccc(Cl)cc1` (stereo unspecified), the inhibition is -30.5%.

Take `N#C/C(=C\c1cccnc1)C(=O)Nc1ccc(SC(F)F)cc1`: the inhibition is 2.16%.

As for `O=C(Nn1c(SCc2ccc([N+](=O)[O-])cc2)nc2ccccc2c1=O)c1ccc(F)cc1`, the inhibition was 8.99% (active).

Take `Cc1nc(CNc2ncnc3ccc(-c4ccc5c(c4)OCO5)cc23)cs1`: the inhibition was -54.3%.

With `C[C@H](NC(=O)c1nc[nH]c1C(=O)NCC(=O)OC(C)(C)C)C(=O)OCc1ccccc1`, the inhibition is 0.33%.

For `O=C(Cc1ccc(Cl)c(Cl)c1)Nc1ccc(SC(F)F)cc1`, the inhibition is 8.77% (active).

For `COc1ccc(CN(CCN2CCOCC2)C(=O)c2ccc(C)cc2)cc1OC`, the inhibition was 2.83%.

Regarding `Cc1ccc([C@H]2C[C@H](O)[C@@H](n3cc(COC(=O)c4ccccc4)nn3)CN2C(=O)C2CCCCC2)cc1`, the inhibition is -1.37%.

For the compound `CCCCOCCCNC(=O)C[C@H]1C[C@@]2(C(=O)OC)C(=C[C@H](C(C)(C)C)O[C@@H]2C)N(CCc2ccc(OC)c(OC)c2)C1=O`, the inhibition is 4.52%.

Consider `O=C1CSC(c2ccc(Cl)cc2)N1` (stereo unspecified), for which the inhibition was -1%.

On to `C=CCN1C(=O)[C@@H](CC(=O)N2CCN(C(=O)c3ccco3)CC2)[C@]2(C(=O)OC)CCCCC=C12`, for which the inhibition was 1.66%.

On to `O=C(COc1cc(Cl)c(Cl)cc1Cl)NC(=O)NC1CCCC1`, for which the inhibition was -3.67%.

With `N#Cc1cccc(C(=O)NCC2CCN(C(=O)C(=O)c3cc4ccccc4o3)CC2)c1`, the inhibition was -3.28%.

With `COc1cccc(NC(=O)C2C(c3ccccc3)C2(Cl)Cl)c1` (stereo unspecified), the inhibition was 9.55% (active).

Regarding `COc1cccc(C2CC(c3cccs3)=NN2C(=O)CSC2=NCCS2)c1OC` (stereo unspecified), the inhibition was -4.82%.

`O=C(NC1CCCC1)C1CSCCS(=O)(=O)N1Cc1ccccc1` (stereo unspecified): the inhibition is -0.05%.

Turning to `Oc1ccc(/C=C/c2c(F)cccc2F)c2cccnc12`, the inhibition was -0.42%.

`C#CCNC(=O)C[C@H]1C[C@@]2(C(=O)OC)C(=C[C@H](C(C)C)O[C@@H]2C2CC2)N(Cc2ccco2)C1=O`: the inhibition is -2.14%.

As to `O=C(COC(=O)c1ccccn1)Nc1cccc2ccccc12`, the inhibition was -0.52%.

On to `O=S1(=O)c2c(cccc2N2CC[C@H](O)C2)O[C@@H]2CCN1C2`, for which the inhibition is -10.8%.

On to `CC(C)(C)[C@H]1C=C(C(=O)NCc2ccccc2)O[C@@H](OCc2ccc(CO)cc2)C1`, for which the inhibition was 2.4%.

As for `C/C(Cl)=C\Cn1c(Nc2cccc(C)c2)nc2c1c(=O)n(C)c(=O)n2C`, the inhibition is 1.3%.

With `O=C1CCC2(CCC(c3ccc(Cl)cc3)CC2)N1CCO` (stereo unspecified), the inhibition is 1.61%.

In the case of `Cc1nnc(SCC(=O)Nn2cnnc2)s1`, the inhibition was 8.83% (active).

`Clc1ccc(-n2c(COc3ccccc3)nnc2SCc2nc3ccccc3[nH]2)cc1`: the inhibition was 1.5%.

Take `COc1ccc(Cl)cc1NC(=O)COC(=O)c1ccc(Br)o1`: the inhibition was -0.97%.

Regarding `COc1cccc2c(O)cc(=O)n(C)c12`, the inhibition was -4.7%.

As for `CN(C)S(=O)(=O)c1cccc(NC(=O)COC(=O)c2cc(=O)[nH]c(=O)[nH]2)c1`, the inhibition was 0.24%.

Take `O=C(CN1CCC(NC(=O)NCc2ccccc2)CC1)Nc1ccc2c(c1)OCCO2`: the inhibition was -4.62%.

As to `O=C(CSCc1ccc([N+](=O)[O-])cc1)Nc1cccc(C(=O)Nc2ccccc2C(=O)O)c1`, the inhibition was 0.74%.

As for `COc1ccc(C(=O)OCCN(C)C2CN(Cc3cn(Cc4cccc(C)c4)nn3)S(=O)(=O)C2)cc1OC` (stereo unspecified), the inhibition was 0%.

For `CC(C)CNS(=O)(=O)CC1NCCc2ccccc21` (stereo unspecified), the inhibition is -3.23%.

With `O=C(COC(=O)c1ccc2c(c1)OCCO2)NCc1ccccc1Cl`, the inhibition was -2.66%.

`COc1ccc(CSc2nnc(SCC(=O)Nc3ccccc3C(F)(F)F)s2)cc1`: the inhibition was 1.07%.

Consider `O=C1CCC(C(=O)OCC(=O)Nc2ccc(OC(F)F)cc2)=NN1`, for which the inhibition was 5.95%.

On to `COc1ccc(Cl)cc1NC(=O)COC(=O)C(CC(C)C)N1C(=O)C2CC=CCC2C1=O` (stereo unspecified), for which the inhibition was 18.9% (active).

Turning to `O=C(CSc1nnc(-c2ccccn2)n1-c1ccc(Cl)cc1)Nc1ccccc1-c1ccccc1`, the inhibition was 5.21%.

With `O=C(c1ccccc1)N1CCN(c2ccc([N+](=O)[O-])c(NCc3ccco3)c2)CC1`, the inhibition is 9.15% (active).

Turning to `Nn1c(SCC(=O)Nc2cccc3ccccc23)nnc1-c1cc(-c2ccc(F)cc2)n[nH]1`, the inhibition was -1.2%.

`CC(=O)Nc1nc2ncccn2c1-c1ccc(C(F)(F)F)cc1`: the inhibition is -266%.

For `COc1ccc(C(CNC(=O)c2cc(S(=O)(=O)Nc3cccc(C)c3)ccc2C)N2CCCC2)cc1` (stereo unspecified), the inhibition is 10.3% (active).

Take `O=C(COC(=O)c1ccc(NS(=O)(=O)c2cccs2)cc1O)Nc1ccc(F)cc1`: the inhibition is 8.44%.

Turning to `CN(C)[C@H]1CCN(c2cccc3c2S(=O)(=O)N2CC[C@H](C2)O3)C1`, the inhibition is -2.38%.

Turning to `CCOC(=O)c1csc(NC(=O)Nc2cccc(OC)c2)n1`, the inhibition was -0.26%.

As for `CCOc1ccccc1CNS(=O)(=O)c1cc(-c2cc(C)no2)ccc1C`, the inhibition is 10.2% (active).

In the case of `CC1Cc2ccccc2N1C(=O)CSc1nc2ccccc2o1` (stereo unspecified), the inhibition is 2.14%.

On to `COCCCNC(=O)/C(C#N)=C/c1c(N2CCCCCC2)nc2ccccn2c1=O`, for which the inhibition was -451%.

`CC1(C)C=Cc2c(ccc3c2OC[C@@H](c2ccc(O)cc2O)C3)O1`: the inhibition is 19.4% (active).

Take `Cc1ccc(C(=O)Nc2ccc(C)c(S(=O)(=O)N(C)C)c2)s1`: the inhibition was 9.87% (active).

With `O=C1C(=O)N(Cc2ccc(-c3ccsc3)cc2)c2ccc(OC(F)(F)F)cc21`, the inhibition is 1.76%.

For `Cc1ccc(NC(=S)NNC(=O)CSc2nnc(SCc3ccccc3Cl)s2)cc1`, the inhibition is 9.53% (active).

`CCN(c1ccc(NC(=O)COC(=O)CCc2nc3ccccc3n2-c2ccccc2)cc1)C(C)C`: the inhibition was 4.08%.

Take `Cc1cc(NC(=O)CN2C(=O)NC(CC(C)C)C2=O)no1` (stereo unspecified): the inhibition was 10.8% (active).

Turning to `CNC(=O)C[C@H]1C(=O)N(c2ccc(OC)cc2)C[C@@H]1Cc1ccccc1`, the inhibition is -1.23%.

On to `CC[C@@]12C(=O)N(c3ccccc3)C(=O)N1[C@H](c1ccc(Br)cc1)[C@@H]1C(=O)N(C(C)(C)C)C(=O)[C@@H]12`, for which the inhibition was 8.73% (active).

`Cc1ccc(/C=N/NC(=O)CSc2nc3ccccc3o2)cc1`: the inhibition was 10.3% (active).

`Cc1ccc(C)c(NC(=S)NCC(c2cccnc2)N2CCOCC2)c1` (stereo unspecified): the inhibition is 4.64%.

As to `Cc1c(C(C)c2ccccc2O)[nH]c2ccccc12` (stereo unspecified), the inhibition was 4.61%.

As to `O=C(Nc1ccc(F)cc1)N1CCCC(c2nc3c(nnn3Cc3ccccc3Cl)c(=O)[nH]2)C1` (stereo unspecified), the inhibition is -4.29%.

For `O=C1CC[C@@]23CCCN2C(=O)CCC[C@H]3[C@H]1Cc1ccccc1`, the inhibition was -7.14%.

Turning to `CN(C(N)=NC(=O)/C=C/c1ccccc1)C(C#Cc1ccccc1)Cc1ccccc1` (stereo unspecified), the inhibition was 0.96%.

With `CC12C(=O)N(c3ccccc3)C(=O)C1C(c1ccccc1)N1CCCN12` (stereo unspecified), the inhibition is 0.41%.

Turning to `COc1ccc(NS(=O)(=O)c2ccc(O)c(C(=O)OCC(=O)NC3CCCCC3)c2)cc1`, the inhibition is -2.64%.
